Assay [1] deals with Wnt5a (protein binding on small-molecule microarray). The assay can be described thus: Wnt5a binders on small-molecule microarray, primary screen, biophysical, 635/667 nm fluorescence (AID 1142).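 Also: fluorescence read at 667 nm with signal to noise per printed feature.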 The following applies: 635 nm fluorescence, higher = more signal.
A short description of assay [2]: cell viability in Huh7 cells, primary screen, cytotoxicity control for HCV replication inhibitor project, CellTiter-Glo luminescence, basal, 48 h (AID 1143).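 Also: Huh7 hepatoma cells carrying a hepatitis C replication reporter with no stimulus; test concentration not given here.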 Particulars: Huh7 HCV replicon, higher = more signal, called active from +8 up or from −8 down. (In general: In ATP-based viability assays light output follows the ATP content of the culture.)
The nature of assay [3]: P. aeruginosa biofilm formation inhibitors, primary screen, PAO1 strain, BacTiter-Glo luminescence, LB-PBS (AID 1144). Particulars: 12 h, higher = more signal.
A short description of assay [4]: CREB reporter modulators without forskolin, primary screen, cell-based, PC12, CRE-LacZ reporter, unstimulated (AID 1145). The following applies: no forskolin, luminescence, 4.5 h, higher = more signal, called active from +8 up or from −8 down.
Assay [5] can be described thus: CREB reporter modulators under forskolin, primary screen, cell-based, PC12, CRE-LacZ reporter, forskolin-stimulated (AID 1146).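 Also: PC12 cells with 6xCRE LacZ reporter stimulated by forskolin 10 µM; beta-galactosidase reporter signal reflecting CREB driven transcription.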 The following applies: luminescence, 4.5 h, higher = more signal, called active from +8 up or from −8 down.
In assay [6] the target is Streptavidin (Streptomyces avidinii) (UniProt P22629). The assay can be described thus: streptavidin binders on small-molecule microarray, primary screen, artefact control for SMM compound annotation, biophysical, 635/667 nm fluorescence (AID 1147).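 Also: signal reflects streptavidin binding to arrayed compounds as a control protein.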 The following applies: streptavidin binding, higher = more signal.
Streptavidin (Streptomyces avidinii), sequence (P22629 whole entry, looked up): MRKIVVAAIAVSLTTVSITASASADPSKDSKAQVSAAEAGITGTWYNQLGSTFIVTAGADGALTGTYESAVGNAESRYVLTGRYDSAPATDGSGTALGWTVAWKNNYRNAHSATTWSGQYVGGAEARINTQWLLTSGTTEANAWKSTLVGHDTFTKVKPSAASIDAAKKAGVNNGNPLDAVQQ
Assay [7] is described as follows: small-molecule binders of probe aInhba, primary screen, biochemical, small-molecule microarray, 635/667 nm fluorescence (AID 1148).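 Also: score merges 667nm spot fluorescence with signal-to-noise for antibody binding to printed compounds.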 The following applies: higher = more signal.
Assay [8] addresses Torsin-1A (Homo sapiens) (UniProt O14656). The assay can be described thus: torsin A binders from cell lysate, primary screen, small-molecule microarray, wild-type, 635/667 nm (AID 1149). Particulars: COS7 hTOR1A-WT lysate, 635 nm fluorescence, higher = more signal.
For assay [9] the target is unchanged. The assay can be described thus: small-molecule binders of mutant TOR1A in lysate, primary screen, cell lysate, small-molecule microarray, COS7 lysate, 635/667 nm fluorescence (AID 1150).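 Also: score pools 667 nm emission and signal to noise measuring lysate protein binding.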 The following applies: COS7 hTOR1A mutant lysate, 635 nm fluorescence, higher = more signal.
In assay [10] the test system is Sonic hedgehog protein (Shh). Description: small-molecule binders of Shh protein, primary screen, biochemical, small-molecule microarray, 635/667 nm fluorescence (AID 1151).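 Also: Shh protein binding to compounds spotted on small-molecule microarray slides; score combines spot fluorescence intensity with signal-to-noise across triplicate slides.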 Particulars: small-molecule microarray binding, 635 nm fluorescence; higher = more signal.

The values below come from PubChem BioAssay.

The structures appear in SMILES notation. Calls of active or inactive are those of the source. Unless noted, no rule for the calls is given here.

Torsin-1A (Homo sapiens), sequence (O14656 whole entry, looked up): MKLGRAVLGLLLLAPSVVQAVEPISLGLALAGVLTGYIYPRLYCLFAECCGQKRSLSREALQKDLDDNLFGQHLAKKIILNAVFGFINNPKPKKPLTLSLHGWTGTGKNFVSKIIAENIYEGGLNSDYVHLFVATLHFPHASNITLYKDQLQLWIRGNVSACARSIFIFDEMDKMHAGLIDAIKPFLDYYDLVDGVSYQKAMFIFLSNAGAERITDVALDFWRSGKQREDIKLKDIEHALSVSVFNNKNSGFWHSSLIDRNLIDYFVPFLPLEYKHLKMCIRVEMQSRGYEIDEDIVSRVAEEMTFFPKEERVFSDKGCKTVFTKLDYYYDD

On to `Cc1c(NC(=O)/C(C#N)=C/C=C/c2ccc(N(C)C)cc2)c(=O)n(-c2ccccc2)n1C`, for which the composite z-score in assay [1] was determined as 0.48; in assay [6], 0.96; in assay [7] it was 0.264; with Torsin-1A (Homo sapiens) [8], 0.314; with Torsin-1A (Homo sapiens) [9], 0.288; in assay [10] it was 0.259. For the same compound, the z-score is -0.853 (inactive) in [2], 2.09 (inactive) in assay [3], 0.595 (inactive) in [4] and -1.4 (inactive) in assay [5].
For the compound `C=C1C2CC3C(=C4C(CO[C@@H]4[C@H]4CCCN4S(=O)(=O)c4ccccc4[N+](=O)[O-])C4C(=O)N(C)C(=O)C34)CC2C(=O)N1C` (stereo not given in full), the composite z-score in assay [1] is -0.0541; in assay [6] it was -0.207; in [7], -0.101; with Torsin-1A (Homo sapiens) [8] it was 0.942; in the assay with Torsin-1A (Homo sapiens) [9] it was 0.107; in [10], 0.832. In addition, the z-score in [2] is 0.985 (inactive); in assay [3], 0.283 (inactive); in assay [4] it was 3.21 (inactive); in [5], 0.769 (inactive).
As to `COc1cc2c(cc1OC)CN(C(=O)[C@H]1[C@@H]3C(=O)O[C@@H](c4ccccc4)[C@@H](c4ccccc4)N3[C@@H](c3ccc(OCCO)cc3)[C@]13C(=O)Nc1ccc(C#CC4(O)CCCCCC4)cc13)CC2`, the composite z-score was determined as 0.928 in assay [1]; 1.54 in assay [6]; 1.23 in assay [7]; 0.765 with Torsin-1A (Homo sapiens) [8]; 1.85 with Torsin-1A (Homo sapiens) [9]; 1.96 in assay [10]. The z-score is -0.425 (inactive) in assay [2], -1.33 (inactive) in [3], -0.438 (inactive) in [4] and 0.195 (inactive) in [5].
On to `CN(C)CCCNC(=O)[C@@]1(c2ccc([N+](=O)[O-])cc2)CC(=O)N(CC23CC4CC(CC(C4)C2)C3)[C@@H]1c1ccc(CO)cc1`, for which the composite z-score was 0.461 in assay [1]; 2.03 in [6]; 0.641 in [7]; -0.183 with Torsin-1A (Homo sapiens) [8]; 0.0626 with Torsin-1A (Homo sapiens) [9]; 0.989 in assay [10]. The z-score in assay [2] was -5.82 (inactive); in assay [3], -0.262 (inactive); in [4], -0.295 (inactive); in assay [5] it was -0.741 (inactive).
With `O=C(O)[C@H]1C[C@H]2C(=O)N3CCC[C@H]3C(=O)N2[C@H]1c1cccc(OCCO)c1`, the composite z-score in assay [1] is 0.188; in assay [6], -0.0748; in assay [7] it was -0.154; in the assay with Torsin-1A (Homo sapiens) [8], 0.847; in the assay with Torsin-1A (Homo sapiens) [9] it was 1.57; in assay [10] it was 0.643. Besides, the z-score in assay [2] was -0.716 (inactive); in assay [3] it was 0.0521 (inactive); in assay [4], 0.818 (inactive); in assay [5], 0.0548 (inactive).
As to `NCCCCCCNC(=O)[C@@H]1C[C@@H]2C(=O)N3CCC[C@H]3C(=O)N2[C@@H]1c1ccc(O)cc1`, the composite z-score in [1] is 0.236; in assay [6], 1.01; in assay [7] it was -0.323; in the assay with Torsin-1A (Homo sapiens) [8], 0.592; in the assay with Torsin-1A (Homo sapiens) [9] it was 0.513; in assay [10] it was 2. Moreover, the z-score in [2] is -0.118 (inactive); in assay [3], -0.515 (inactive); in assay [4], 0.826 (inactive); in assay [5], -0.615 (inactive).
Regarding `CN1C(=O)C2C(C1=O)C1C=C(c3ccc(CO)cc3)C2C(c2cccs2)N1Cc1cccc(OC(F)(F)F)c1` (stereo not given), the composite z-score was 0.314 in assay [1]; 0.474 in assay [6]; 0.0689 in [7]; 1.13 in the assay with Torsin-1A (Homo sapiens) [8]; -0.0742 with Torsin-1A (Homo sapiens) [9]; 0.834 in assay [10]. In addition, the z-score in [2] is -3.4 (inactive); in assay [3] it was -0.656 (inactive); in [4] it was -0.336 (inactive); in assay [5] it was -1.55 (inactive).
With `CO[C@H]1O[C@H](CO)[C@@H](OC(=O)Nc2ccc(Oc3ccccc3)cc2)[C@H](OC(=O)Nc2ccccc2-c2ccccc2)[C@@H]1OC(=O)Nc1ccccc1-c1ccccc1`, the composite z-score in assay [1] is 0.58; in [6], 0.819; in assay [7] it was 0.588; with Torsin-1A (Homo sapiens) [8] it was -0.21; with Torsin-1A (Homo sapiens) [9], 0.408; in assay [10], 0.74. For the same compound, the z-score was -4.64 (inactive) in assay [2], -0.935 (inactive) in assay [3], -0.198 (inactive) in [4] and -0.355 (inactive) in assay [5].
Take `COc1cc2c(cc1OC)CN(C(=O)[C@@H]1[C@H]3C(=O)O[C@H](c4ccccc4)[C@H](c4ccccc4)N3[C@H](c3ccccc3OCCO)[C@@]13C(=O)Nc1ccc(C#CC4(O)CCCCCC4)cc13)CC2`: the composite z-score is 0.0109 in assay [1]; 0.445 in assay [6]; -0.0523 in assay [7]; 0.825 with Torsin-1A (Homo sapiens) [8]; 0.827 in the assay with Torsin-1A (Homo sapiens) [9]; 0.791 in [10]. Also, the z-score in [2] is -2.91 (inactive); in assay [3] it was -0.0135 (inactive); in assay [4], -0.788 (inactive); in assay [5] it was -0.749 (inactive).
`CC(C)N1C(=O)[C@@]2(c3ccc([N+](=O)[O-])cc3)CC(=O)N(C3CCCCC3)[C@@H]2c2ccc(CO)cc21`: the composite z-score in assay [1] is -0.0311; in [6], -0.196; in assay [7], -0.045; with Torsin-1A (Homo sapiens) [8], -0.36; with Torsin-1A (Homo sapiens) [9], -0.123; in assay [10], 1.02. Besides, the z-score in [2] is -0.311 (inactive); in [3] it was -1.16 (inactive); in assay [4], -0.464 (inactive); in [5], -0.144 (inactive).
As to `COCCOC(=O)N1C(=O)[C@@]2(c3ccccc31)[C@H](C(=O)N1CCN(c3ncccn3)CC1)[C@H]1C(=O)O[C@H](c3ccccc3)[C@H](c3ccccc3)N1[C@@H]2c1ccc(OCCO)cc1`, the composite z-score in assay [1] is 0.561; in assay [6], 1.19; in [7], 0.336; with Torsin-1A (Homo sapiens) [8] it was 0.281; with Torsin-1A (Homo sapiens) [9], 0.59; in assay [10], 1.82. The z-score in [2] is -1.12 (inactive); in assay [3] it was -0.236 (inactive); in assay [4], 1.3 (inactive); in assay [5] it was -0.599 (inactive).
On to `O=C1C2C=CC(C(O)c3cc(C(F)(F)F)cc(C(F)(F)F)c3)N(Nc3ccc([N+](=O)[O-])cc3)C2C(=O)N1c1ccccc1` (stereo not given), for which the composite z-score in assay [1] turned out to be 0.553; in assay [6], 1.02; in assay [7], 0.358; in the assay with Torsin-1A (Homo sapiens) [8], 0.621; in the assay with Torsin-1A (Homo sapiens) [9], 0.428; in assay [10] it was 0.74. Also, the z-score in [2] was -4.58 (inactive); in assay [3] it was -0.0376 (inactive); in assay [4] it was 1.63 (inactive); in assay [5] it was -0.303 (inactive).
Regarding `O=C1O[C@H](c2ccccc2)[C@H](c2ccccc2)N2[C@H]1[C@@H](C(=O)O)[C@]1(C(=O)Nc3ccccc31)[C@H]2c1ccc(O)cc1`, the composite z-score in [1] was 0.251; in assay [6], -0.516; in assay [7] it was -0.0418; with Torsin-1A (Homo sapiens) [8], 0.109; with Torsin-1A (Homo sapiens) [9] it was 1.45; in assay [10], -0.429. Besides, the z-score was 0.0915 (inactive) in assay [2], -0.0265 (inactive) in [3], -0.0566 (inactive) in assay [4] and -0.763 (inactive) in assay [5].
As to `COc1ccc(C(O)C2C=CC3C(=O)N(c4ccccc4)C(=O)C3N2Nc2ccccc2)cc1OCc1ccccc1` (stereo not given), the composite z-score is 0.302 in [1]; 0.887 in [6]; 0.185 in [7]; 0.867 in the assay with Torsin-1A (Homo sapiens) [8]; 0.887 with Torsin-1A (Homo sapiens) [9]; 0.81 in assay [10]. Moreover, the z-score in [2] was 0.197 (inactive); in [3], -1.12 (inactive); in assay [4] it was 0.0535 (inactive); in [5], 0.414 (inactive).
